Screens deposited in PubChem by several laboratories.
CYP2C19 act: increases human CYP2C19 enzyme activity | activation factor at 5 µM | 96,000 tested, under 10 active | P33261 | AID 1025 | recombinant CYP2C19, luciferin-H EGE luminescence; hits give high values; 0 = fully inhibited enzyme, 1 = untreated enzyme;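 active means activation factor of at least 2 at 5 µM in the primary screen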
CYP2C9 inhib: inhibitors of human CYP2C9; CYP2C9 Supersomes, luciferin-H conversion, luminescence; inhibition, % at 5 µM; 96,000 compounds, 20% hits;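 active means blocking of liver enzyme CYP2C9 beyond about 50% at 5 µM, limit read from the data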
Target sequence (P11712 whole entry, looked up): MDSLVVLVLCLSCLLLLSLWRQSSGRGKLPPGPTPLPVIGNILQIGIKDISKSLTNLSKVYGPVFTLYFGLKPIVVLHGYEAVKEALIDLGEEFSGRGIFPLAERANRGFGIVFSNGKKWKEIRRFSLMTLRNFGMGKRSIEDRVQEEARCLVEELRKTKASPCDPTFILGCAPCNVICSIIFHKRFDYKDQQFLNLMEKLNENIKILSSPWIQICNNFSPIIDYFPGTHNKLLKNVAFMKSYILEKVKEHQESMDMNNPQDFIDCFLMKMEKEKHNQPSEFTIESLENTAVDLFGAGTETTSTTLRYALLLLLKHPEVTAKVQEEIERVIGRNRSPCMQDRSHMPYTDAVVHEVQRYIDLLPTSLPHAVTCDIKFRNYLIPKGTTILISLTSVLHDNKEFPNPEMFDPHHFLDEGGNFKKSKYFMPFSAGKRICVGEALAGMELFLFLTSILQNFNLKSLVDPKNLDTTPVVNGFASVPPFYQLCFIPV
CYP2C9 activ: CYP2C9 (human) activation | recombinant CYP2C9, luciferin-H conversion, luminescence; hits give high values; factor 1 = untreated enzyme, 0 = blocked | AID 1024 | 96,000 compounds, 1.4% hits | activation factor at 5 µM;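 active means activation factor of 2 or more for CYP2C9 at a 5 µM dose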
CYP2C19 inhib: blocks human cytochrome P450 2C19. P33261. CYP2C19 Supersomes, luciferin-H EGE luminescence, 30 min. inhibition, % at 5 µM. 96,000 compounds, 21% hits. AID 778;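 active means CYP2C19 inhibition above a set limit at 5 µM in the primary screen, cut at about 50% in these data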
PostGolgi yeast: growth inhibition of a yeast mutant, post-Golgi transport screen; post-Golgi transport phenotypic cell assay; inhibition, % at 10 µM; 98,000 compounds, 0.9% hits; AID 739;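 further: yeast cells grown in 1536-well plates; yeast grown about 18 h at 30C before absorbance read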
PostGolgi ctrl: growth of the yeast control strain, post-Golgi counter-screen; efflux-deficient yeast background strain, growth absorbance A615, 16 h; inhibition, % at 10 µM; 98,000 compounds, 5% hits; AID 738
Hits are given with their value; – = inactive; · = not tested or not shown. Hits are enriched below; roughly 32% of the tested compounds scored in any of these assays. Unless noted, no stated cut-off is given here; in the data, active means inhibition above about 30%; inactive means the rest.

SMILES	CYP2C19 act	CYP2C9 inhib	CYP2C9 activ	CYP2C19 inhib	PostGolgi yeast	PostGolgi ctrl
COc1ccc(/C=C2\SC(=S)N(NC(=O)c3csc4c3CCCC4)C2=O)cc1	–	–	–	–	36.8	–
CCOC(=O)CNC(=O)c1c2c(nc3ccccc13)CCCC2	–	–	–	–	–	–
CCN(CC)C(=O)CSc1nc2sc(C)c(C)c2c(=O)[nH]1	–	–	–	–	–	–
CC(c1nc2ccccc2c(=O)[nH]1)N1CCN(C)CC1 (stereo not given)	–	–	–	–	–	–
C=CCN(Cc1cccc(OC)c1OC)S(=O)(=O)N(C)C	–	–	–	–	–	–
COc1ccc(-c2ocnc2C(=O)Nc2ccccc2N2CCCCC2)cc1	–	57	–	–	–	–
OC(CCCCN1CCCCC1)c1ccccc1 (stereo not given)	–	–	–	–	–	–
O=C(OCC(=O)N1CCN(C(=O)c2ccco2)CC1)c1cc(-c2cccc(Br)c2)nc2ccccc12	–	61	–	–	80	72
CC(Oc1ccc(Cl)cc1)c1ccnn1S(=O)(=O)c1ccc(Cl)cc1 (stereo not given)	–	82.0	–	–	–	–
CCCCc1cc(=O)oc2c(CN3CCCC3)c(O)ccc12	–	–	–	–	–	–
CCc1oc2ccccc2c1C(=O)CCN1CCCCC1	–	–	–	–	–	36
CSc1nc2c(c(C(F)(F)F)n1)CC(C)CC2 (stereo not given)	–	–	–	–	–	–
CCCN1CCN(C(=O)CN2C(=O)CC(C)(C)S(=O)(=O)c3ccccc32)CC1	–	–	–	–	–	–
CCOC(=O)N1CCC(n2c(=S)[nH]c3cc(OC)c(OC)cc3c2=O)CC1	–	–	–	–	–	–
O=C(COC(=O)Cc1cccs1)Nc1ccc(F)c(F)c1F	–	–	–	75	–	–
O=C(OCCN1CCOCC1)c1ccc2c(c1)OCCO2	–	–	–	–	–	–
CCOc1ccccc1CN(Cc1ccco1)S(=O)(=O)c1ccc(-n2cnnn2)c(OC)c1	–	68	–	94	–	–
Cn1c(=O)c2c(nc(N3CCOCC3)n2Cc2c(F)cccc2Cl)n(C)c1=O	–	–	–	–	–	–
Cc1ccc(C(=O)OCC(=O)Nc2ccc3c(c2)OCO3)o1	·	·	·	·	–	–
Cc1cc(NC(=O)CCNS(=O)(=O)c2cc(Br)cnc2N)ccc1Br	–	–	–	–	–	–
CC1Cc2ccccc2N1C(=O)CCS(=O)(=O)c1cccc2nonc12 (stereo not given)	–	–	–	–	–	–
c1ccc2c(N3CCCCC3)ncnc2c1	–	–	–	–	–	–
O=S(=O)(c1ccc(Nc2ccc3c(c2)OCO3)nc1)N1CCOCC1	–	78	–	–	–	–
COc1cc(C2N(c3ccccc3)CCN2c2ccccc2)cc(OC)c1OC	–	–	–	75	–	–
C=CCn1c(SCc2cccc3ccccc23)nnc1-c1cccnc1	–	–	–	88.7	–	–
SMILES	CYP2C19 act	CYP2C9 inhib	CYP2C9 activ	CYP2C19 inhib	PostGolgi yeast	PostGolgi ctrl
CCn1cc(C(=O)OCC(=O)N(C)C2CCS(=O)(=O)C2)c(=O)c2ccc(C)nc21 (stereo not given)	–	–	–	–	–	–
CCCSc1nnc(Cn2c(=O)sc3ccccc32)n1C	·	·	·	·	–	–
Cc1ccc2[nH]c(=O)c3cc(C(=O)N4CCN(C(=O)c5ccco5)CC4)sc3c2c1	–	–	–	–	–	–
CCOC(=O)C1CCN(c2nc3ccccc3nc2C(C#N)C(=O)OC(C)COC)CC1 (stereo not given)	–	63.3	–	61.4	–	–
O=c1c2[nH]c3ccc(F)cc3c2ncn1CCCN1CCOCC1	–	–	–	–	–	–
Nc1nc(SCC(=O)Nc2ccc(Br)cc2F)n[nH]1	–	–	–	93	–	–
CCOC(=O)CSC1=C(C#N)C(c2sccc2C)C(C(C)=O)=C(C)N1 (stereo not given)	–	73	–	65	–	–
O=C(CSC1=NCCS1)N1CCCCCC1	–	–	–	56.9	–	–
Cn1c(Cc2ccccc2)nnc1SCC(=O)c1ccc(Br)s1	–	70	–	75	–	–
O=C(CCCOc1ccccc1)Nc1nccs1	–	51	–	86	–	–
COc1ccccc1OCC(=O)Nc1ccc(C(N)=O)cc1	–	–	–	–	–	–
O=C(c1ccc(CS(=O)(=O)c2ccccc2)o1)N1CCN(c2ncccn2)CC1	–	63.5	–	54.5	–	–
N#Cc1c(NC(=O)CSc2n[nH]c(N)n2)oc(-c2ccccc2)c1-c1ccccc1	–	51	–	–	–	–
Cc1cccc(NC(NC(=O)c2cccnc2)C(Cl)(Cl)Cl)c1 (stereo not given)	–	83	–	–	–	–
CCOc1ccc(CNC(=O)c2cc3oc4ccccc4c3n2C)cc1	–	52	–	–	–	–
CCCn1c(CN2CCN(c3cccc(Cl)c3)CC2)nc2c1c(=O)n(C)c(=O)n2C	–	–	–	–	–	–
CCN(CCNC(=O)C1CCCN(S(=O)(=O)c2cnc[nH]2)C1)c1ccccc1 (stereo not given)	–	95	–	90	–	–
c1ccn(-c2ncnc3sc4c(c23)CCCC4)c1	–	–	–	96.4	–	–
Cc1ccc(S(=O)(=O)N(C)Cc2ccc(-c3nnc4n3CCC4)cc2)cc1	–	–	–	88	–	33
Cc1nc(NC(=O)COC(=O)CCS(=O)(=O)c2ccccc2Cl)c(Cl)cc1Cl	–	–	–	–	–	–
Cn1c(=O)c2c(-c3ccccc3)n(-c3ccccc3O)cc2n(C)c1=O	–	–	–	–	–	–
CCOc1ccc(S(=O)(=O)N2CCc3ccccc3C2)cc1	–	–	–	–	–	–
CCNC(=O)NC(=O)CSc1cccc(C(F)(F)F)c1	–	–	–	77.3	–	–
COc1ccc(C(=O)Nc2cccc(C)c2)cc1S(=O)(=O)N1CCOCC1	–	–	–	–	–	–
COc1cccc2c(=O)n(CC(=O)Nc3ccccc3F)ccc12	–	–	–	–	–	–
CCCC(C)NS(=O)(=O)c1ccccc1 (stereo not given)	–	54.1	–	85.9	–	–
COc1ccc(C2(CNC(=O)CCC(=O)O)CCCC2)cc1	–	–	–	–	–	–
CCC(CC)COC(=O)C(C#N)c1nc2ccccc2nc1N1CCN(CC)CC1 (stereo not given)	–	64	–	82	–	–
